Experimental data reported in PubChem BioAssay (NCATS).
Inconclusive results are not listed. The source made the active and inactive calls. Calls follow the shape of the dose curve; as a rule, active = well fitted curve in the direction sought with a large enough effect; inconclusive = small, poorly fitted or top-dose-only effect, or another doubt; inactive = no such curve, though single readings can be large; an effect the other way counts as inactive or inconclusive.

Assays:
[1] = qHTS of pediatric cancer cell lines to identify multiple opportunities for drug repurposing: Primary screen for SK-N-MC cells (AID 1347093);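 also: series mostly up to about 46 µM; plate controls were DMSO neutral control for no effect and bortezomib for full effect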
Method in brief: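 Metabolically active cells were quantified by ATP-dependent luminescence (CellTiter-Glo, 15 min at room temperature) following 48 h treatment. Cells had been plated at 500-1,000 per well and settled for 5 h beforehand.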

[2] = qHTS of pediatric cancer cell lines to identify multiple opportunities for drug repurposing: Primary screen for BT-37 cells (AID 1347094);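 also: series mostly up to about 57 µM; plate controls were DMSO for no effect and bortezomib for full effect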
Method in brief: (§1)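 Following a 5-hour attachment period, cells at 500-1,000/well received compounds and were cultured for 48 hours. CellTiter-Glo was added and luminescence read to estimate viable, metabolically active cells.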

[3] = qHTS of pediatric cancer cell lines to identify multiple opportunities for drug repurposing: Primary screen for NB-EBc1 cells (AID 1347095);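 also: plate controls were DMSO neutral control for no effect and bortezomib for full effect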
Method in brief: as §1

[4] = qHTS of pediatric cancer cell lines to identify multiple opportunities for drug repurposing: Primary screen for U-2 OS cells (AID 1347096);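 also: plate controls were DMSO wells for no effect and bortezomib positive control wells for full effect; nearly all actives have a fitted effect of over 50% in size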
Method in brief: (§2)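 Cells (500-1,000/well) rested 5 h, then received compounds for 48 h; metabolically active cells were measured by CellTiter-Glo luminescence. Final concentrations spanned up to 46 µM (MIPE, 11-point) or 0.59 nM-46 µM (NPC, 8-point) in primary screens, 11-point in follow-ups.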

[5] = qHTS of pediatric cancer cell lines to identify multiple opportunities for drug repurposing: Primary screen for Saos-2 cells (AID 1347097); also: % is scaled to controls: 0 for no effect and ±100 for the full control effect; nearly all actives have a fitted effect of over 40% in size
Method in brief: as §1

[6] = qHTS of pediatric cancer cell lines to identify multiple opportunities for drug repurposing: Primary screen for SK-N-SH cells (AID 1347098);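 also: DMSO served as neutral control and bortezomib at 2.3 µM as positive control; % is scaled to controls: 0 for no effect and ±100 for the full control effect; nearly all actives have a fitted effect of over 65% in size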
Method in brief: as §2

[7] = qHTS of pediatric cancer cell lines to identify multiple opportunities for drug repurposing: Primary screen for NB1643 cells (AID 1347099);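 also: plate controls were DMSO neutral control for no effect and bortezomib positive control for full effect; nearly all actives have a fitted effect of over 50% in size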
Method in brief: as §1

[8] = qHTS of pediatric cancer cell lines to identify multiple opportunities for drug repurposing: Primary screen for LAN-5 cells (AID 1347100);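 also: plate controls were DMSO neutral control for no effect and bortezomib positive control for full effect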
Method in brief: as §2

[9] = qHTS of pediatric cancer cell lines to identify multiple opportunities for drug repurposing: Primary screen for BT-12 cells (AID 1347101);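 also: plate controls were DMSO for no effect and bortezomib positive control for full effect; nearly all actives have a fitted effect of over 25% in size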
Method in brief: as §2

[10] = qHTS of pediatric cancer cell lines to identify multiple opportunities for drug repurposing: Primary screen for Rh18 cells (AID 1347102); also: % is scaled to controls: 0 for no effect and ±100 for the full control effect; nearly all actives have a fitted effect of over 65% in size
Method in brief: as §2

CSc1ccc(C(=O)c2[nH]c(=O)[nH]c2C)cc1
inactive: Potency [1] | Potency [2] | Potency [3] | Potency [4] | Potency [5] | Potency [6] | Potency [7] | Potency [8] | Potency [9] | Potency [10]

Cc1scc2c1N(C(=O)CN1CCN(C)CC1)c1ccccc1NC2=O
inactive: Potency [1] | Potency [2] | Potency [3] | Potency [4] | Potency [5] | Potency [6] | Potency [7] | Potency [8] | Potency [9] | Potency [10]

NCCCNCCSP(=O)(O)O
inactive: activity change, negative = cytotoxic [1] -14.6% [at 9.22 µM] | activity change, negative = cytotoxic [2] 7.29% [at 11.5 µM] | activity change, negative = cytotoxic [3] 10.2% [at 9.22 µM] | activity change, negative = cytotoxic [4] 2.93% [at 9.22 µM] | activity change, negative = cytotoxic [5] -20.9% [at 9.22 µM] | activity change, negative = cytotoxic [6] -0.785% [at 11.4 µM] | activity change, negative = cytotoxic [7] 7.51% [at 9.22 µM] | activity change, negative = cytotoxic [8] 27.4% [at 9.22 µM] | activity change, negative = cytotoxic [9] 8.37% [at 11.5 µM] | activity change, negative = cytotoxic [10] 9.05% [at 9.22 µM]

NC(=O)c1ncn([C@@H]2O[C@H](CO)[C@@H](O)[C@H]2O)c1O
inactive: Potency [1] | Potency [2] | Potency [3] | Potency [4] | Potency [5] | Potency [6] | Potency [7] | Potency [8] | Potency [9] | Potency [10]

Brc1c(NC2=NCCN2)ccc2nccnc12
inactive: Potency [1] | Potency [2] | Potency [3] | Potency [4] | Potency [5] | Potency [6] | Potency [7] | Potency [8] | Potency [9] | Potency [10]

C[N+](C)(C)CCCCCCCCCC[N+](C)(C)C
inactive: Potency [1] | Potency [2] | Potency [3] | Potency [4] | Potency [5] | Potency [6] | Potency [7] | Potency [8] | Potency [9] | Potency [10]

CCCCNc1ccc(C(=O)OCCN(C)C)cc1
inactive: Potency [1] | Potency [2] | Potency [3] | Potency [4] | Potency [5] | Potency [6] | Potency [7] | Potency [8] | Potency [9] | Potency [10]

C[N+](C)(C)CCOC(=O)CCC(=O)OCC[N+](C)(C)C
inactive: Potency [1] | Potency [2] | Potency [3] | Potency [4] | Potency [5] | Potency [6] | Potency [7] | Potency [8] | Potency [9] | Potency [10]

c1cnc(N2CCN(Cc3ccc4c(c3)OCO4)CC2)nc1
inactive: Potency [1] | Potency [2] | Potency [3] | Potency [4] | Potency [5] | Potency [6] | Potency [7] | Potency [8] | Potency [9] | Potency [10]

C[C@]12CCC(=O)C=C1CC[C@@H]1[C@@H]2CC[C@@]2(C)[C@H]1CC[C@]2(O)C(=O)CO
inactive: Potency [1] | Potency [2] | Potency [3] | Potency [4] | Potency [5] | Potency [6] | Potency [7] | Potency [8] | Potency [9] | Potency [10]

CN1C(=O)CC[C@H]1c1cccnc1
inactive: Potency [1] | Potency [2] | Potency [3] | Potency [4] | Potency [5] | Potency [6] | Potency [7] | Potency [8] | Potency [9] | Potency [10]

CC[N+](C)(C)c1cccc(O)c1
inactive: Potency [1] | Potency [2] | Potency [3] | Potency [4] | Potency [5] | Potency [6] | Potency [7] | Potency [8] | Potency [9] | Potency [10]

CN(C)C(=O)Oc1ccc[n+](C)c1
inactive: Potency [1] | Potency [2] | Potency [3] | Potency [4] | Potency [5] | Potency [6] | Potency [7] | Potency [8] | Potency [9] | Potency [10]

CN(C)C/C=C(/c1ccc(Br)cc1)c1cccnc1
inactive: Potency [1] | Potency [2] | Potency [3] | Potency [4] | Potency [5] | Potency [6] | Potency [7] | Potency [8] | Potency [9] | Potency [10]

C[C@]12C=CC(=O)C=C1CC[C@H]1[C@@H]3C[C@@H](O)[C@](O)(C(=O)CO)[C@@]3(C)C[C@H](O)[C@@]12F
inactive: Potency [1] | Potency [2] | Potency [3] | Potency [4] | Potency [5] | Potency [6] | Potency [7] | Potency [8] | Potency [9] | Potency [10]

CCCN1C[C@H](CSC)C[C@@H]2c3cccc4[nH]cc(c34)C[C@H]21
inactive: Potency [1] | Potency [2] | Potency [3] | Potency [4] | Potency [5] | Potency [6] | Potency [7] | Potency [8] | Potency [9] | Potency [10]

CN(C)CCOC(=O)COc1ccc(Cl)cc1
inactive: Potency [1] | Potency [2] | Potency [3] | Potency [4] | Potency [5] | Potency [6] | Potency [7] | Potency [8] | Potency [9] | Potency [10]

C[C@]12CCC(=O)C=C1CC[C@@H]1[C@@H]2C(=O)C[C@@]2(C)[C@H]1CC[C@]2(O)C(=O)CO
inactive: Potency [1] | Potency [2] | Potency [3] | Potency [4] | Potency [5] | Potency [6] | Potency [7] | Potency [8] | Potency [9] | Potency [10]

C[C@H](CS)C(=O)N1CCC[C@H]1C(=O)O
inactive: Potency [1] | Potency [2] | Potency [3] | Potency [4] | Potency [5] | Potency [6] | Potency [7] | Potency [8] | Potency [9] | Potency [10]

CCn1cc(C(=O)O)c(=O)c2cc3c(cc21)OCO3
inactive: Potency [1] | Potency [2] | Potency [3] | Potency [4] | Potency [5] | Potency [6] | Potency [7] | Potency [8] | Potency [9] | Potency [10]

CC1=NS(=O)(=O)c2cc(Cl)ccc2N1
inactive: Potency [1] | Potency [2] | Potency [3] | Potency [4] | Potency [5] | Potency [6] | Potency [7] | Potency [8] | Potency [9] | Potency [10]
